FEN1 inh = human FEN1 inhibition. Potency, µM (titrated, usually from 114 µM), inactives show at the highest dose activity change, negative = inhibition, actives largely listed as inhibitors. hit rate 0.35% among 390,000. Recombinant FEN1 flap cleavage, fluorescence, 15 min. P39748; note: potency is the fitted concentration of half-maximal effect; nearly all actives have a fitted effect of over 65% in size
Target sequence (P39748 whole entry, looked up): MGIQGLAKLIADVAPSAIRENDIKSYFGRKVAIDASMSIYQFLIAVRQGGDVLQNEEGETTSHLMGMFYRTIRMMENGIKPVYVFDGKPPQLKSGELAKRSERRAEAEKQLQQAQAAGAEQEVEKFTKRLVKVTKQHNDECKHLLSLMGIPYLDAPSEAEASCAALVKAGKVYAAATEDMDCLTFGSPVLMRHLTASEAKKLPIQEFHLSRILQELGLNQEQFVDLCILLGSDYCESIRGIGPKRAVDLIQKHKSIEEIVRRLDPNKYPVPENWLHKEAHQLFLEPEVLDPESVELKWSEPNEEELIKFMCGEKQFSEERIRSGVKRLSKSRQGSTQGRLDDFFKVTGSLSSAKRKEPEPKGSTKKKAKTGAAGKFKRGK
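Compounds are tested as a concentration series against 10 nM FEN1; after a 15 min room-temperature preincubation, 50 nM substrate starts cleavage, with plate reads at 0 and 15 min. Normalized responses are fitted by a Hill equation.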
RECQ1 helicase = RECQ1 (human) helicase inhibition; hit rate 0.54% among 240,000; Potency, µM (doses to about 57.3 µM), inactives show top-dose activity, negative = inhibition, hits mostly inhibitors; P46063; RECQ1 DNA unwinding, red fluorescence kinetic read;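 note: potency is the fitted concentration of half-maximal effect; plate controls were vehicle for no effect and no enzyme for full effect; nearly all actives have a fitted effect of over 30% in size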
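RECQ1T1 50 nM; forked duplex (20 bp + 30-nt ss tails) 200 nM, ATP 2 mM final; pH 8.0, 2 mM MgCl2, 2.5 ug/ml poly(dI-dC); 15 min compound preincubation; discontinuous kinetic read over 2 h at RT.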
GCN5L2 inh = blocks human GCN5L2 histone acetyltransferase; Q92830; GCN5L2 HAT assay, ThioGlo1 CoA-SH fluorescence; Potency, µM (highest dose often 58.9 µM), for the others: at the highest dose activity change, negative = inhibition, actives largely listed as inhibitors; hit rate 0.21% among 390,000; note: potency is the fitted concentration of half-maximal effect
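Compounds, pin-transferred from DMSO stocks, meet 20nM GCN5L2 for 15 min before the reaction begins with H3(1-25) peptide (75uM) and acetyl-CoA (70uM). Thiol-reactive ThioGlo1 reports CoA release over 20 min at room temperature.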
APEX1 inh = blocks human APE1 abasic DNA cleavage; recombinant APE1, TAMRA/BHQ-2 abasic DNA cleavage fluorescence; Potency, µM (doses to about 65.8 µM), for inactives: top-dose activity change, negative = inhibition, most hits filed as inhibitors; hit rate 0.35% among 350,000; P27695;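 note: potency is the fitted concentration of half-maximal effect; plate controls were vehicle for no effect and reference inhibitor for full effect; nearly all actives have a fitted effect of over 55% in size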
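Endonuclease cleavage of a quenched abasic-site DNA duplex (50 nM) by APE1 (0.75 nM) was tracked by TAMRA dequenching. Compounds were preincubated with enzyme 15 min at room temperature; data normalized to buffer-only and DMSO wells plus NSC13755 control.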
BLM helicase inh = blocks DNA unwinding by human BLM helicase. P54132. recombinant BLM DNA unwinding, fluorescence dequenching. Potency, µM (doses to about 56.1 µM), for the others: top-dose activity change, negative = inhibition, most hits filed as inhibitors. hit rate 0.2% among 350,000;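 note: potency is the fitted concentration of half-maximal effect; plate controls were vehicle for no effect and no enzyme for full effect; nearly all actives have a fitted effect of over 35% in size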
PI5P4Ka inh = inhibitors of human PI5P4K alpha | P48426 | PI5P4Kalpha enzyme, ADP-Glo luminescence, 60 min; active compounds read low | max response, % | hit rate 1.2% among 330,000 | AID 652105; active = max response of -50% or lower; inconclusive = between -30% and -50%; inactive = -30% or higher; note: value at the top dose of about 77 µM
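Luminescence from ADP-Glo served as readout of PI5P4Kalpha activity in a qHTS format. Reaction: enzyme, substrate, compound, ATP at 5 microM final, 60 min at RT.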
Starred values were filed as active, the others as inactive; [ ] = another dose, or the depositor's remark. Compounds with a hit are over-represented: about 1.5% of the library has one in this group of screens. Unless noted, calls come from the whole dose curve; as a rule, active = well fitted curve in the direction sought with a large enough effect; inconclusive = small, poorly fitted or top-dose-only effect, or another doubt; inactive = no such curve, though single readings can be large; an effect the other way counts as inactive or inconclusive. Unless noted, % is set by controls: 0 for no effect and ±100 for the full control effect.

For Oc1ccc(/C=N/NC(=S)Nc2cccnc2)c(O)c1 the results were FEN1 inh -14%, RECQ1 helicase -5%, GCN5L2 inh -3%, APEX1 inh -2%, BLM helicase inh 2% and PI5P4Ka inh -75*.
For S=c1[nH]c2ccccc2s1 the results were RECQ1 helicase -1%, GCN5L2 inh 20µM*, APEX1 inh 0% and BLM helicase inh 2%.
Clc1cc(Cl)c(OCC#CI)cc1Cl was read as GCN5L2 inh 14µM* and BLM helicase inh 2%.
Cc1ccccc1/C=N/Nc1ccnc2cc(Cl)ccc12 was read as FEN1 inh -15%, RECQ1 helicase inconclusive, GCN5L2 inh -1%, APEX1 inh inconclusive, BLM helicase inh -9% and PI5P4Ka inh -75*.
`N#CC1=C(N)CCC1` gave FEN1 inh -2%.
CO[C@H]1C[C@@H]2CC[C@@H](C)[C@@](O)(O2)C(=O)C(=O)N2CCCC[C@H]2C(=O)O[C@H]([C@H](C)C[C@@H]2CC[C@@H](OCCO)[C@H](OC)C2)CC(=O)[C@H](C)/C=C(\C)[C@@H](O)[C@@H](OC)C(=O)[C@H](C)C[C@H](C)/C=C/C=C/C=C/1C was read as GCN5L2 inh -20% and BLM helicase inh -5%.
CCC(=O)NC(=S)NNC(=O)c1ccccc1[N+](=O)[O-] was read as FEN1 inh -3%, RECQ1 helicase -5%, GCN5L2 inh 25µM*, APEX1 inh 1%, BLM helicase inh 0% and PI5P4Ka inh 3.
For CN(C)S(=O)(=O)c1cccc(NC(=S)N/N=C/c2cc(Br)ccc2O)c1 the results were FEN1 inh inconclusive, RECQ1 helicase -16%, GCN5L2 inh -24%, APEX1 inh 1%, BLM helicase inh 4% and PI5P4Ka inh -61*.
Screening O=C(c1ccco1)N1CCN(C(=O)c2cc(-c3ccccn3)nc3ccc(Cl)cc23)CC1 returned FEN1 inh -8%, RECQ1 helicase -3%, GCN5L2 inh -16%, APEX1 inh -8%, BLM helicase inh -7% and PI5P4Ka inh -59*.
For O=C(N/N=C/c1ccco1)c1ccc(NC(=O)c2ccc(Cl)cc2)cc1 the results were FEN1 inh -4%, GCN5L2 inh -1%, APEX1 inh 46%, BLM helicase inh -11% and PI5P4Ka inh inconclusive.
Screening Cc1cccc(OCC(=O)NC(=S)NNC(=O)c2ccncc2)c1 returned FEN1 inh -1%, GCN5L2 inh inconclusive, APEX1 inh 18%, BLM helicase inh -1% and PI5P4Ka inh -73*.
`O=C(C[N+]12CN3CN(CN(C3)C1)C2)c1ccc(Cl)cc1` gave FEN1 inh 14%.
S=c1nc2[nH]c3ccccc3c2n[nH]1 was read as FEN1 inh -11% and PI5P4Ka inh -50*.
`Cc1occc1C(=O)NCc1cccc(CNC(=O)c2ccoc2C)c1` gave FEN1 inh inconclusive, RECQ1 helicase -18%, GCN5L2 inh -10%, APEX1 inh inconclusive, BLM helicase inh -17% and PI5P4Ka inh -53*.
Screening Cc1ccc(OCCCCn2c(CCNC(=O)C3CCCCC3)nc3ccccc32)cc1 returned FEN1 inh -1%.
For O=C(Nc1ccc2nccnc2c1)N1CCCCCC1 the results were FEN1 inh 6%.
Screening COc1cc(OC)c(OC)cc1/C=C/c1cc[n+](C)c2ccccc12 returned FEN1 inh 40µM*.
O=C(Nc1ccc2[nH]c(=S)sc2c1)c1ccccc1 was read as FEN1 inh -5%, RECQ1 helicase inactive, GCN5L2 inh 1%, APEX1 inh 2%, BLM helicase inh -11% and PI5P4Ka inh -68*.
Screening O=C1N=c2ccc([N+](=O)[O-])cc2=C1c1sc(=O)[nH]c1O returned FEN1 inh inconclusive, GCN5L2 inh -24%, APEX1 inh 0%, BLM helicase inh -7% and PI5P4Ka inh -54*.

Assay outcomes deposited in PubChem BioAssay by National Center for Advancing Translational Sciences (NCATS).
